Hits are enriched below; roughly 19% of the tested compounds scored in any of these assays.
HT1080 IDH1KD tx – qHTS for induction of synthetic lethality in tumor cells producing 2HG: qHTS for the HT-1080-IDH1KD cell line; HT-1080 IDH1 knockdown viability, ATP luminescence, 48 h; Potency, µM (doses to about 46.1 µM), for the others: top-dose activity, negative = toxicity, usual class: cytotoxic; hit rate 2% among 360,000; AID 686971, 2013;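 also: potency is read from the fitted curve at half-maximal effect; 0% = DMSO wells and -100% = cell-free medium wells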
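Viability of IDH1-knockdown HT-1080 fibrosarcoma cells was assessed by CellTiter-Glo after 48 h at 37 °C with titrated compound; concentration-effect curves were classified by fit quality and response size.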
ELG1 DNA repair – qHTS screen for small molecules that inhibit ELG1-dependent DNA repair in human embryonic kidney (HEK293T) cells expressing luciferase-tagged ELG1. HEK293T ELG1-luciferase reporter, luminescence, 16 h; DNA damage induced by 5-fluorouridine. Potency, µM (series often up to 46.1 µM), without a hit: at the top dose activity change, negative = inhibition, hits mostly inhibitors. hit rate 2.3% among 330,000. AID 504467, 2011; also: potency is read from the fitted curve at half-maximal effect; nearly all actives have a fitted effect of over 55% in size
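5-Fluorouridine DNA damage + compound/DMSO, 2,000 cells/well, 16 h, 37 °C/5% CO2. ONE-Glo, 30 min RT, luminescence. Readout = decrease in reporter signal.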
IL-1B inflam inh – qHTS for Inhibitors of Inflammasome Signaling: IL-1-beta AlphaLISA Primary Screen | THP-1 LPS/ATP IL-1B secretion, AlphaLISA, 16 h; hits give low values | activity change, % at 57.5 µM | hit rate 4.7% among 360,000; in the data active = activity change below about -50%; inconclusive = mostly about -30% to -49%
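Secreted IL-1B measured by AlphaLISA bead assay after 16 h compound exposure of THP-1 cells; compounds (final up to 57.5 uM) added 1 h before LPS (250 ng/mL) and ATP (1.25 mM) stimulation; lower signal means less secretion.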
DT40 TDP1 CPT – qHTS for Inhibitors of human tyrosyl-DNA phosphodiesterase 1 (TDP1): qHTS in cells in presence of CPT; chicken DT40 Tdp1-/-;hTDP1 cells + 20 nM CPT, ATP luminescence, 48 h; Potency, µM (series often up to 46.2 µM), for the others: top-dose activity change, negative = growth inhibition, actives largely listed as inhibitors; hit rate 12% among 420,000; AID 686979, 2013; also: potency is read from the fitted curve at half-maximal effect; nearly all actives have a fitted effect of over 55% in size
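Chicken DT40 Tdp1-/- cells stably complemented with human TDP1 were seeded at 400 cells/well in medium containing 20 nM camptothecin, exposed to pin-transferred compounds, and grown at 37 °C for at least 48 hr. Viability was read as ATP luminescence.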
TDP1 cell noCPT – qHTS for Inhibitors of human tyrosyl-DNA phosphodiesterase 1 (TDP1): qHTS in cells in absence of CPT | DT40 Tdp1-/- hTDP1 cells, no CPT, ATP luminescence, 48 h | Potency, µM (top dose mostly 46.2 µM), inactives show top-dose activity change, negative = growth inhibition, hits mostly inhibitors | hit rate 15% among 420,000 | AID 686978, 2013; also: potency is read from the fitted curve at half-maximal effect; nearly all actives have a fitted effect of over 55% in size
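DT40 Tdp1-/-;hTDP1 cells, no CPT (DMSO vehicle only), 400 cells/well; compounds pin-transferred; ≥48 hr, 37 °C; CellTiter-Glo 30 min RT dark, luminescence read.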
HT1080NT lethal – qHTS for induction of synthetic lethality in tumor cells producing 2HG: qHTS for the HT-1080-NT fibrosarcoma cell line. Potency, µM (highest dose often 46.1 µM), for the others: at the highest dose activity, negative = less viability, most hits filed as cytotoxic. hit rate 1.6% among 360,000. HT-1080-NT fibrosarcoma viability, CellTiter-Glo ATP luminescence, 48 h. AID 686970, 2013;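 also: NT is the 2HG producing partner of a matched IDH1 knockdown line; potency is read from the fitted curve at half-maximal effect; 0% = DMSO-treated cells and -100% = media-only wells without cells; nearly all actives have a fitted effect of over 55% in size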
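Viability by CellTiter-Glo luminescence after 48 h compound exposure at 37C of HT-1080-NT cells (750/well, RPMI, 5% FBS). % activity scaled between DMSO wells and medium-only wells, then curve-fitted and categorized by curve class.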
* = called active by the depositor; ? = inconclusive; / = not tested or not shown; [ ] = another dose, or the depositor's remark. Unless noted, calls follow the shape of the dose curve; as a rule, active = well fitted curve in the direction sought with a large enough effect; inconclusive = small, poorly fitted or top-dose-only effect, or another doubt; inactive = no such curve, though single readings can be large; an effect the other way counts as inactive or inconclusive. Unless noted, % is scaled to controls: 0 for no effect and ±100 for the full control effect.

SMILES | HT1080 IDH1KD tx | ELG1 DNA repair | IL-1B inflam inh | DT40 TDP1 CPT | TDP1 cell noCPT | HT1080NT lethal
Brc1ccc(CN2CCN(Cc3c[nH]c4ccccc34)CC2)cc1 | 21µM* | -20% | ? | 2.3µM* | 9.2µM* | 23µM*
Cc1ccc(C(=O)Nc2sc(C)c(-c3ccccc3)c2C(N)=O)cc1[N+](=O)[O-] | 9% | ? | -4 | 13µM* | 18µM* | 18%
COc1cc(C(=O)Nc2cccc3c2CCCC3)cc(OC)c1OC | -14% | -12% | -3 | ? | ? | -5%
CCN(CC)c1ccc(NC(=O)c2sc3nc4c(cc3c2N)CN(C)CC4)cc1 | / | / | / | ? | 16µM* | /
COc1ccc(NC(=O)c2c(NCc3cccs3)sc3c2CCCCC3)c(OC)c1 | / | / | / | ? | 15µM* | /
Cc1cccc([N+](=O)[O-])c1NC(=O)CN(Cc1ccccc1)Cc1ccccc1 | -10% | -17% | ? | 26µM* | 21µM* | -12%
COc1ccc(Cl)cc1C(=O)NNC1CC(=O)N(Cc2ccc(Cl)cc2)C1=O (stereo unspecified) | 0% | 1% | -15 | -3% | -24% | 8%
COc1ccc(NC(=O)CSCC(=O)Nc2ccccc2N2CCCCC2)cc1 | -7% | -8% | -13 | ? | 29µM* | -5%
Cn1cc(C(=O)Nc2ccc(C#N)cc2)c2ccccc2c1=O | -12% | ? | -21 | ? | ? | -2%
Cc1cccc(NC2=C(NC(=O)c3ccccc3)C(=O)c3ccccc3C2=O)c1 | ? | ? | -74* | 10µM* | 12µM* | ?
Cc1c(C(=O)Nc2cccnc2)oc2ccc(Br)cc12 | ? | ? | 6 | ? | ? | ?
CC(C)(CNc1ccc(S(=O)(=O)C(F)(F)F)cc1[N+](=O)[O-])N1CCOCC1 | 3% | 19% | -53* | ? | ? | -3%
COc1ccc([C@H]2C[C@H](O)[C@@H](n3cc(-c4ccc(F)cc4)nn3)CN2Cc2cccs2)cc1 | 4.6µM* | / | -61* | 5.2µM* | 5.2µM* | 2.9µM*
CN1CCN(C(=S)c2cn(Cc3cccc(F)c3)c3ccccc23)CC1 | -21% | 6% | 1 | ? | 21µM* | -19%
Cc1ccc(CNC(=O)Cc2ccc(Br)cc2)cc1 | 8.2µM* | 0% | 31 | 9.2µM* | 7.3µM* | 23µM*
Cc1ccc(S(=O)(=O)N2CCOCC2)cc1NCC(=O)Nc1ccc(OC(F)(F)F)cc1 | 6% | 16% | 22 | ? | -11% | 16%
COc1cccc(Cn2c(C(C)n3c(C)nc4ccccc43)nc3ccccc32)c1 (stereo unspecified) | ? | / | 21 | ? | 12µM* | ?
O=c1ccc2nc3ccccc3sc-2c1 | ? | / | -102* | 0.65µM* | 1.5µM* | ?
CCc1cc(C(=O)/C=C/c2cc3c(cc2C)OCCO3)c(O)cc1O | -66% | / | / | 13µM* | 11µM* | ?
CCN1CCN(c2ccc(S(=O)(=O)N3CCCCC3)cc2NC(=O)c2cccc(C)c2)CC1 | 4% | 13% | ? | ? | ? | 1%
CCOc1ccc(C2c3[nH]c4ccccc4c3CCN2C(=O)CCC2CCCC2)cc1 (stereo unspecified) | / | / | / | 21µM* | 18µM* | /
CCCOc1ccc(C(O)C(CN2CCOCC2)c2ccccc2)cc1 (stereo unspecified) | 1% | -4% | -2 | 10% | -12% | -1%
COc1ccc(S(=O)(=O)N2CCCC(C(=O)NC3CC3)C2)cc1OC (stereo unspecified) | 4% | 3% | 8 | -8% | -10% | 5%
O=C(Nc1cccc(OC(F)(F)F)c1)C1Cc2c(-c3ccc4c(c3)OCO4)ccnc2O1 (stereo unspecified) | 23µM* | / | -5 | 16µM* | 21µM* | ?
COc1ccc(CCNC(=O)C(C(=O)c2ccc(F)cc2)n2ccccc2=O)cc1OC (stereo unspecified) | 3% | 13% | 11 | ? | 6.5µM* | 4%
SMILES | HT1080 IDH1KD tx | ELG1 DNA repair | IL-1B inflam inh | DT40 TDP1 CPT | TDP1 cell noCPT | HT1080NT lethal
CCOC(=O)Cc1csc(NC(=O)c2sc3nc4ccc(C)cc4cc3c2N)n1 | 13% | ? | 0 | 0% | 5% | 16%
CCOC(=O)c1[nH]c(C)c(C(=O)N2CCN(c3ccc(OC)cc3)CC2)c1C | 0% | -4% | 19 | -21% | ? | 0%
O=C(NCc1ccccc1)c1csc(-c2cccnc2)n1 | -13% | 5.8µM* | ? | ? | 5.8µM* | -13%
O=C(Nc1nc(-c2ccccc2)cs1)C1CCCCN1S(=O)(=O)c1ccc(Cl)cc1 (stereo unspecified) | ? | ? | 33 | ? | ? | ?
COc1cc(S(=O)(=O)N2CCN(c3ccccc3)CC2)ccc1F | 2% | -3% | 17 | ? | ? | 16%
O=C(CCC1CCCC1)Nc1ccc(C(=O)NCc2cccnc2)cc1 | 6.5µM* | 16µM* | -11 | 15µM* | ? | 5.2µM*
O=C1/C(=C/c2ccco2)SC(=S)N1C1CCS(=O)(=O)C1 (stereo unspecified) | -22% | -14% | -9 | 15µM* | 16µM* | -26%
COc1ccc(S(=O)(=O)N(C)CC(=O)Nc2cccc(C(C)=O)c2)cc1Cl | -3% | ? | 6 | 13µM* | 13µM* | 7%
CCCCn1cnc2c(=O)[nH]c(N)nc21 | / | / | / | -5% | -23% | /

Screens deposited in PubChem by National Center for Advancing Translational Sciences (NCATS).
